Data published in the supplement of paper PMC3545927.
The other results are listed elsewhere or left out. How many sequences the whole screen found active is unknown.

Target: furin, P09958
Assay: furin cleavage Z-score vs untreated control; higher = more cleavage, active = 3.5 or more, inactive = 1 or less, 8 variable residues between constant flanks
Outline: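 Purified furin digested bead-held 8-mer peptide–cDNA fusions at 1:10 enzyme:substrate in 0.01 ml of 50 mM HEPES pH 7.5 with CaCl2 and NaCl for 7.5, 15 or 30 min. The cleavage Z-score compares sequencing counts of released DNA with furin-free reactions on a log scale, with lowess adjustment and median absolute deviation scaling.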

Chain of furin, P09958 (P09958 whole entry): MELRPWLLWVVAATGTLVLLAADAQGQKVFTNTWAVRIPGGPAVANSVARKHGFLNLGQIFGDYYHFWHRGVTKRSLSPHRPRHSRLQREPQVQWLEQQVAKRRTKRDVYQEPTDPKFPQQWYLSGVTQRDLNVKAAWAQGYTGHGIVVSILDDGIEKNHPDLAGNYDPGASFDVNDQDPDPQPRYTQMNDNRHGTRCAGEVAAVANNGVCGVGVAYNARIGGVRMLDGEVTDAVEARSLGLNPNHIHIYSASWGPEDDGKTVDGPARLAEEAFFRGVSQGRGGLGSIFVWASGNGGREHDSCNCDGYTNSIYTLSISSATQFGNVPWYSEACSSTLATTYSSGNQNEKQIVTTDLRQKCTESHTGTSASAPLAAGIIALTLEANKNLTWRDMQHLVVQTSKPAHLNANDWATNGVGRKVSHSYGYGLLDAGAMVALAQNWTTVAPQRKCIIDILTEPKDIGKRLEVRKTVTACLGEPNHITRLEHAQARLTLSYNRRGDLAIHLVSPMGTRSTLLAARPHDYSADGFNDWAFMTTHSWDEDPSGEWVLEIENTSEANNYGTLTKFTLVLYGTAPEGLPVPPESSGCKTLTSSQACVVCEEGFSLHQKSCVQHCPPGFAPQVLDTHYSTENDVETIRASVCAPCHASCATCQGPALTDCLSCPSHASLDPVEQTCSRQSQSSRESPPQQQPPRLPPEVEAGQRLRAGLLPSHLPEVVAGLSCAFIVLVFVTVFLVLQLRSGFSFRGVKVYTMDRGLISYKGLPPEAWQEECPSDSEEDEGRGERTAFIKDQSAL

Sequence: CAMCECSQHLAGNASASA [HC1700]
- furin cleavage Z-score (7.5 min): 0.0737 (inactive)
- furin cleavage Z-score (15 min): 0.814 (inactive)
- furin cleavage Z-score (30 min): -2.77 (inactive)

Sequence: CACYSIEPLDAGNASASA [HC1596]
- furin cleavage Z-score (7.5 min): -0.277 (inactive)
- furin cleavage Z-score (15 min): -1.75 (inactive)
- furin cleavage Z-score (30 min): -0.48 (inactive)

Sequence: CAATGNLPGCAGNASASA [HC243]
- furin cleavage Z-score (7.5 min): -1.92 (inactive)
- furin cleavage Z-score (15 min): -0.777 (inactive)
- furin cleavage Z-score (30 min): -0.233 (inactive)

Sequence: CARNQRIVQLAGNASASA [FS-2435]
- furin cleavage Z-score (7.5 min): -2.13 (inactive)
- furin cleavage Z-score (15 min): 0.536 (inactive)
- furin cleavage Z-score (30 min): 0.203 (inactive)

Sequence: CARKKRALDAAGNASASA [FS-2691]
- furin cleavage Z-score (7.5 min): 9.58 (active)
- furin cleavage Z-score (15 min): 11.5 (active)
- furin cleavage Z-score (30 min): 8.67 (active)

Sequence: CAQRAYALDTAGNASASA [HC563]
- furin cleavage Z-score (7.5 min): -1.1 (inactive)
- furin cleavage Z-score (15 min): -1.23 (inactive)
- furin cleavage Z-score (30 min): -0.561 (inactive)

Sequence: CARKKRALDTAGNASASA [FS-2561]
- furin cleavage Z-score (7.5 min): 9.66 (active)
- furin cleavage Z-score (15 min): 11.1 (active)
- furin cleavage Z-score (30 min): 10.8 (active)

Sequence: CALPGIPFVSAGNASASA [HC1162]
- furin cleavage Z-score (7.5 min): -1.14 (inactive)
- furin cleavage Z-score (15 min): 0.0847 (inactive)
- furin cleavage Z-score (30 min): -1.27 (inactive)

Sequence: CATYQRHYRNAGNASASA [FS-512]
- furin cleavage Z-score (7.5 min): 1.23
- furin cleavage Z-score (15 min): 0.916 (inactive)
- furin cleavage Z-score (30 min): 2.99

Sequence: CAQASRTRRNAGNASASA [FS-621]
- furin cleavage Z-score (7.5 min): 11.3 (active)
- furin cleavage Z-score (15 min): 14.2 (active)
- furin cleavage Z-score (30 min): 10.1 (active)

Sequence: CAKKQRSRRNAGNASASA [FS-1219]
- furin cleavage Z-score (7.5 min): 9.72 (active)
- furin cleavage Z-score (15 min): 9.45 (active)
- furin cleavage Z-score (30 min): 8.79 (active)

Sequence: CATNPKPQKKAGNASASA [HC162]
- furin cleavage Z-score (7.5 min): -1.19 (inactive)
- furin cleavage Z-score (15 min): -0.825 (inactive)
- furin cleavage Z-score (30 min): -2.33 (inactive)

Sequence: CASAPCSAHLAGNASASA [HC2483]
- furin cleavage Z-score (7.5 min): -0.101 (inactive)
- furin cleavage Z-score (15 min): 0.964 (inactive)
- furin cleavage Z-score (30 min): 0.332 (inactive)

Sequence: CATVATRDGKAGNASASA [HC283]
- furin cleavage Z-score (7.5 min): -0.692 (inactive)
- furin cleavage Z-score (15 min): -1.6 (inactive)
- furin cleavage Z-score (30 min): -0.623 (inactive)

Sequence: CARQPRKQGGAGNASASA [FS-2445]
- furin cleavage Z-score (7.5 min): -0.459 (inactive)
- furin cleavage Z-score (15 min): 0.227 (inactive)
- furin cleavage Z-score (30 min): 0.306 (inactive)

Sequence: CARFLRSVMSAGNASASA [FS-1821]
- furin cleavage Z-score (7.5 min): 1.23
- furin cleavage Z-score (15 min): 4.09 (active)
- furin cleavage Z-score (30 min): 5.69 (active)

Sequence: CARFIRSVMSAGNASASA [FS-3246]
- furin cleavage Z-score (7.5 min): 5.54 (active)
- furin cleavage Z-score (15 min): 5.87 (active)
- furin cleavage Z-score (30 min): 8.7 (active)

Sequence: CARMLRSVFSAGNASASA [FS-1831]
- furin cleavage Z-score (7.5 min): -0.826 (inactive)
- furin cleavage Z-score (15 min): -0.551 (inactive)
- furin cleavage Z-score (30 min): 1.65

Sequence: CARFSRTVQDAGNASASA [FS-2668]
- furin cleavage Z-score (7.5 min): 2.27
- furin cleavage Z-score (15 min): 2.81
- furin cleavage Z-score (30 min): 4.69 (active)

Sequence: CARFLRSKTLAGNASASA [FS-2415]
- furin cleavage Z-score (7.5 min): 0.914 (inactive)
- furin cleavage Z-score (15 min): 1.56
- furin cleavage Z-score (30 min): 0.306 (inactive)

Sequence: CARFFRSACSAGNASASA [FS-1820]
- furin cleavage Z-score (7.5 min): 0.97 (inactive)
- furin cleavage Z-score (15 min): 0.0813 (inactive)
- furin cleavage Z-score (30 min): -0.895 (inactive)

Sequence: CARFVRSVMSAGNASASA [FS-3248]
- furin cleavage Z-score (7.5 min): 4.15 (active)
- furin cleavage Z-score (15 min): 5.68 (active)
- furin cleavage Z-score (30 min): 5.23 (active)

Sequence: CARSKRTEQDAGNASASA [FS-2088]
- furin cleavage Z-score (7.5 min): -0.228 (inactive)
- furin cleavage Z-score (15 min): 1.41
- furin cleavage Z-score (30 min): 1.56

Sequence: CARDERSWFRAGNASASA [FS-2901]
- furin cleavage Z-score (7.5 min): 0.291 (inactive)
- furin cleavage Z-score (15 min): -0.493 (inactive)
- furin cleavage Z-score (30 min): 0.641 (inactive)

Sequence: CANFKRSVASAGNASASA [FS-1847]
- furin cleavage Z-score (7.5 min): 0.0489 (inactive)
- furin cleavage Z-score (15 min): 1.11
- furin cleavage Z-score (30 min): 0.734 (inactive)

Sequence: CADNEVVTSTAGNASASA [HC2301]
- furin cleavage Z-score (7.5 min): -1.07 (inactive)
- furin cleavage Z-score (15 min): -0.505 (inactive)
- furin cleavage Z-score (30 min): 0.105 (inactive)

Sequence: CAQSFQVAHLAGNASASA [HC771]
- furin cleavage Z-score (7.5 min): 0.912 (inactive)
- furin cleavage Z-score (15 min): 0.131 (inactive)
- furin cleavage Z-score (30 min): 0.722 (inactive)

Sequence: CAEVVTNTWVAGNASASA [HC158]
- furin cleavage Z-score (7.5 min): -1.52 (inactive)
- furin cleavage Z-score (15 min): -0.248 (inactive)
- furin cleavage Z-score (30 min): -0.0393 (inactive)

Sequence: CAFCHSKKKCAGNASASA [HC857]
- furin cleavage Z-score (7.5 min): -1.27 (inactive)
- furin cleavage Z-score (15 min): -0.504 (inactive)
- furin cleavage Z-score (30 min): -0.238 (inactive)

Sequence: CAALAAYCLSAGNASASA [HC995]
- furin cleavage Z-score (7.5 min): 1.28
- furin cleavage Z-score (15 min): -0.793 (inactive)
- furin cleavage Z-score (30 min): 0.489 (inactive)

Sequence: CADDGRTCVDAGNASASA [FS-1981]
- furin cleavage Z-score (7.5 min): -1.75 (inactive)
- furin cleavage Z-score (15 min): -1.46 (inactive)
- furin cleavage Z-score (30 min): -0.526 (inactive)

Sequence: CARFVRDACAAGNASASA [FS-2928]
- furin cleavage Z-score (7.5 min): 0.546 (inactive)
- furin cleavage Z-score (15 min): 1.42
- furin cleavage Z-score (30 min): 3.66 (active)

Sequence: CARFIRGVVDAGNASASA [FS-2332]
- furin cleavage Z-score (7.5 min): 3.17
- furin cleavage Z-score (15 min): 2.98
- furin cleavage Z-score (30 min): 5.27 (active)

Sequence: CARLRRVICAAGNASASA [FS-2997]
- furin cleavage Z-score (7.5 min): -0.794 (inactive)
- furin cleavage Z-score (15 min): -0.656 (inactive)
- furin cleavage Z-score (30 min): -0.232 (inactive)

Sequence: CARFVRFVPLAGNASASA [FS-1706]
- furin cleavage Z-score (7.5 min): 1.17
- furin cleavage Z-score (15 min): 1.76
- furin cleavage Z-score (30 min): 4.38 (active)

Sequence: CAREKKDVPLAGNASASA [FS-3187]
- furin cleavage Z-score (7.5 min): 0.508 (inactive)
- furin cleavage Z-score (15 min): 2.05
- furin cleavage Z-score (30 min): -1.3 (inactive)

Sequence: CARSLRFVTLAGNASASA [FS-1793]
- furin cleavage Z-score (7.5 min): 0.3 (inactive)
- furin cleavage Z-score (15 min): 1.63
- furin cleavage Z-score (30 min): 1.68

Sequence: CARTRKFVVDAGNASASA [FS-2315]
- furin cleavage Z-score (7.5 min): 0.233 (inactive)
- furin cleavage Z-score (15 min): -0.721 (inactive)
- furin cleavage Z-score (30 min): -0.0413 (inactive)

Sequence: CARFDRQASAAGNASASA [FS-2011]
- furin cleavage Z-score (7.5 min): -0.397 (inactive)
- furin cleavage Z-score (15 min): -0.361 (inactive)
- furin cleavage Z-score (30 min): -1.3 (inactive)

Sequence: CARKKKCKICAGNASASA [FS-2689]
- furin cleavage Z-score (7.5 min): -0.917 (inactive)
- furin cleavage Z-score (15 min): -0.723 (inactive)
- furin cleavage Z-score (30 min): -0.00697 (inactive)

Sequence: CAMTPCSAHLAGNASASA [HC2466]
- furin cleavage Z-score (7.5 min): -1.89 (inactive)
- furin cleavage Z-score (15 min): 0.877 (inactive)
- furin cleavage Z-score (30 min): -0.495 (inactive)

Sequence: CAEFPCHRPSAGNASASA [HC2327]
- furin cleavage Z-score (7.5 min): -0.796 (inactive)
- furin cleavage Z-score (15 min): -0.578 (inactive)
- furin cleavage Z-score (30 min): -1.81 (inactive)
